Measured values as given in PubChem BioAssay AID720648 (The Scripps Research Institute Molecular Screening Center, 2013).
Screen size: about 370,000 compounds; about 3,100 (0.84%) were called active. This is one part of a sample in which actives are shown more often than they occur.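 How the source made its calls: active means inhibition above the mean of compounds lying between control limits plus 3 SD, set per campaign (cut at about 8.5% in these data); inactive means the rest.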

What follows are compounds tested against Disintegrin and metalloproteinase domain-containing protein 17 (Homo sapiens) (UniProt P78536) (assay: ADAM17 inhibitors, primary screen, biochemical, QFRET (AID 720648;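 further: 0% = DMSO-only wells as the low control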)). Conditions: recombinant ADAM17, EDANS/DABCYL FRET peptide cleavage; at 6.95 µM; active compounds read high.
Chain of Disintegrin and metalloproteinase domain-containing protein 17 (Homo sapiens) (P78536 215-824 limits assumed): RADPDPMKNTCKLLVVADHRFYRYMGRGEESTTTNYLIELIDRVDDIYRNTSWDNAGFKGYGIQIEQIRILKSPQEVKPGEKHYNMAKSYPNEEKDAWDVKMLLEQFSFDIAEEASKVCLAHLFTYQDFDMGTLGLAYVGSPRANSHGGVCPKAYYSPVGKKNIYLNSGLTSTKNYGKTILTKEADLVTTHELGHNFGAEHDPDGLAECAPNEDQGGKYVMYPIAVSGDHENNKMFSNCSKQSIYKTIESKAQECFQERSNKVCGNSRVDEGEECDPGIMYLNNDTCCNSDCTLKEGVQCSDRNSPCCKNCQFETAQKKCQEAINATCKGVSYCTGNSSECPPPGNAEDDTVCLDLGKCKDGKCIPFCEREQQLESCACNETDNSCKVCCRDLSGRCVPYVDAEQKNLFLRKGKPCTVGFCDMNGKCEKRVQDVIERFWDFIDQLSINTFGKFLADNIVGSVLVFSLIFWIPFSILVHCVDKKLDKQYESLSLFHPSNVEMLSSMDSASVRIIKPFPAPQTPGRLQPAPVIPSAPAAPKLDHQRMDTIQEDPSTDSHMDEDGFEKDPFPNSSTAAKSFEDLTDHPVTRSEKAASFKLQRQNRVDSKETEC

SMILES	inhibition
C=CCC[C@@H](Cc1ccc(F)cc1)C(=O)OC[C@H](Cc1c[nH]c2ccccc12)NC(=O)[C@@H](CC=C)CC(=O)N(CCO)Cc1ccccc1	20.9% (active)
CCCn1nc(C(=O)NNC(=O)CSCC(=O)Nc2cc(C)on2)c2ccccc2c1=O	11.3% (active)
Cc1ccc(NC(=S)NNC(=O)CSc2nnc(SCc3ccccc3Cl)s2)cc1	9.53% (active)
COC(=O)CC1CCc2cc(C)cc(C(CC(C)C)NC(=O)[C@H](CC(C)C)NC(=O)OCc3ccccc3)c2O1 (stereo partly specified)	-2.33% (inactive)
O=C(CSc1nnc(C2CC2)n1Cc1ccccc1)Nc1cccnc1Cl	-2.91% (inactive)
O=C(CCCCCN1C(=O)C2C3C=CC(C3)C2C1=O)Nc1ccccn1 (stereo unspecified)	2.59% (inactive)
CC(C)(C)[C@H]1C=C(C(=O)NCc2ccccc2)O[C@@H](OCc2ccc(CO)cc2)C1	2.4% (inactive)
O=C(NCCCn1ccnc1)Nc1ccc(Cl)cc1Cl	-2.99% (inactive)
C=CCC[C@H](Cc1ccc(F)cc1)C(=O)OC[C@@H](Cc1c[nH]c2ccccc12)NC(=O)[C@H](CC=C)CC(=O)N[C@H](CO)Cc1ccccc1	3.73% (inactive)
COc1ccc(Cn2cc(COC(=O)N(C)Cc3ccccc3)nn2)cc1	-3.38% (inactive)
C#CCCN([C@H](C(=O)OC)C(C)C)S(=O)(=O)c1ccc(F)cc1Br	2.67% (inactive)
COc1ccc(CCN(C(=O)COc2ccccc2)c2nc(-c3ccccc3)cs2)cc1OC	9.24% (active)
CCn1c(SCC(=O)N/N=C/c2ccccc2OCC(=O)O)nnc1-c1ccc(C(C)(C)C)cc1	-1.28% (inactive)
Cc1ccc(C)c(NC(=S)NCC(c2cccnc2)N2CCOCC2)c1 (stereo unspecified)	4.64% (inactive)
O=C(C1=C[C@H](c2ccc(C(F)(F)F)cc2)C[C@H](OCc2ccc(CO)cc2)O1)N1CCN(Cc2ccccc2)CC1	5.72% (inactive)
O=S1(=O)c2c(cccc2N2CC[C@H](O)C2)O[C@@H]2CCN1C2	-10.8% (inactive)
CCCn1nc(C(=O)NNC(=O)CCOc2ccccc2OCC)c2ccccc2c1=O	-0.01% (inactive)
COc1cccc(NS(=O)(=O)c2ccc(-c3coc(C)n3)cc2)c1	0.72% (inactive)
O=C(CSc1nnc(-c2ccccn2)n1-c1ccc(Cl)cc1)Nc1ccccc1-c1ccccc1	5.21% (inactive)
CCOc1ccccc1NC(=O)NC1CCCCCCC1	2.55% (inactive)
CCC(=O)Nc1ccc2c(c1)C(=O)N(C)[C@H]1CC[C@H](CC(=O)NCCOC)O[C@@H]1CO2	-1.85% (inactive)
Cc1c[nH]c2cccc(-c3ccc(Cl)cc3)c12	-9.67% (inactive)

SMILES	inhibition
COc1ccc(CN2C/C(=C/c3ccccc3)N3C(=O)C[C@@H](c4ccccc4)N=C23)c(OC)c1	4.01% (inactive)
CN1C(=O)c2cc(NS(C)(=O)=O)ccc2OC[C@@H]2O[C@@H](CC(=O)NCc3ccc(-c4ccccc4)cc3)CC[C@H]21	-3.9% (inactive)
CN(NS(=O)(=O)c1cccs1)c1ncc(C(F)(F)F)cc1Cl	-1.66% (inactive)
Cc1cc(C)n2ncc(C(=O)Nc3ccc4c(c3)OCCO4)c2n1	-3.48% (inactive)
C[C@H](NC(=O)c1nc[nH]c1C(=O)NCC(=O)OC(C)(C)C)C(=O)OCc1ccccc1	0.33% (inactive)
COc1ccc(/C=C/C(=O)OCC(=O)N2CCN(S(=O)(=O)c3ccc(C)cc3C)CC2)cc1OC	-6.61% (inactive)
Cc1nnc(SCC(=O)NC2CCCC2)s1	-4.16% (inactive)
CCOC(=O)c1csc(NC(=O)C2CCCN(S(=O)(=O)c3ccc(Cl)s3)C2)n1 (stereo unspecified)	1.07% (inactive)
COc1ccc(-c2cc(C3CCN(c4ncccc4[N+](=O)[O-])CC3)[nH]n2)cc1	9.29% (active)
COc1ccccc1CC1(C)C(=O)Nc2ccc(OC(F)(F)F)cc21 (stereo unspecified)	6.39% (inactive)
C=CCC[C@H](Cc1ccc(F)cc1)C(=O)OC[C@H](C)NC(=O)[C@H](CC=C)CC(=O)N(CCO)Cc1ccccc1	0.15% (inactive)
COc1ccc(C(=O)OCCN(C)C2CN(Cc3cn(Cc4cccc(C)c4)nn3)S(=O)(=O)C2)cc1OC (stereo unspecified)	0% (inactive)
C=CCOc1ccccc1/C=N/NC(=O)Cc1ccccc1	11.4% (active)
CCOc1ccc(S(=O)(=O)NCCSc2ccccc2)cc1	6.1% (inactive)
CC1(Cc2cccc(C#N)c2)C(=O)Nc2ccc(-c3cccc(C(F)(F)F)c3)cc21 (stereo unspecified)	11.2% (active)
C=CCN1C(=O)[C@H](CC(=O)N2CCN(C(=O)OCC)CC2)[C@@]2(C(=O)OCC)CCCC=C12	-4.33% (inactive)
Oc1ccc(/C=C/c2c(F)cccc2F)c2cccnc12	-0.42% (inactive)
CCc1cccc(NC(=O)COC(=O)C2CCN(c3ccc(C(F)(F)F)cn3)CC2)c1	8.96% (active)
Cc1cc(NC(=O)c2ccccc2C)no1	-1.75% (inactive)
COc1ccc(S(=O)(=O)N2CCCCC2)cc1Br	9.21% (active)
COc1ccc(C(=O)C2CCCN(S(=O)(=O)c3cccc(C)c3)C2)c(C)c1 (stereo unspecified)	12.6% (active)
Cc1ccccc1CN1CCCCC(NC(=O)c2cccc(C#N)c2)C1=O (stereo unspecified)	-3.86% (inactive)

SMILES	inhibition
C[C@H](CO)N1C[C@H](C)[C@@H](CN(C)C(=O)C2CCCCC2)OCc2cnnn2CCCC1=O	3% (inactive)
CCC(=O)c1c(CC)c2n3c1=CC[C@H]3CC(Br)C=2 (stereo partly specified)	-4.68% (inactive)
Cc1ccccc1NC(=O)C1CCN(c2ncccn2)CC1	-12.7% (inactive)
O=C(Nc1cc(F)cc(F)c1)OC1CCC12CCC(c1ccccc1)CC2 (stereo unspecified)	3.79% (inactive)
COc1ccc(C2C(C#N)=C(N)Oc3n[nH]c(C)c32)cc1CN1CCN(c2ccc(F)cc2)CC1 (stereo unspecified)	0.41% (inactive)
COc1ccc2c(C(C)c3ccc(N)cc3)cn(C)c2c1 (stereo unspecified)	1.72% (inactive)
Cc1[nH]nc(-c2ccc(OCc3cnn(-c4ccccc4)c3)cc2O)c1Oc1ccc(Cl)cc1	0.84% (inactive)
CCOc1ccc(-n2c(SCC(=O)Nc3cc(C)c(NC(=O)c4ccccc4)cc3OC)nnc2-c2cccs2)cc1	10.6% (active)
CCCN(CC(=O)NC(=O)NC1CCCCC1)CC(=O)Nc1cc(Cl)ccc1Cl	9.13% (active)
C[C@@H](NC(=O)c1nc[nH]c1C(=O)N1CCN(C(=O)OC(C)(C)C)CC1)c1ccccc1	-5.12% (inactive)
COC(=O)c1cccc(NS(C)(=O)=O)c1	-1.45% (inactive)
Cc1ccccc1C(=O)O	-1.22% (inactive)
COc1cc(NC(=O)C2CCCN(S(=O)(=O)c3ccc(C(C)(C)C)cc3)C2)cc(OC)c1 (stereo unspecified)	3.29% (inactive)
C=CCN1[C@@H](Cc2ccccc2)COc2cccc(N3CCSCC3)c2S1(=O)=O	-1.76% (inactive)
C[C@H](C(=O)N(C)c1ccccc1)[C@@H](O)c1ccc(Cl)cc1	-3.74% (inactive)
Cc1ccccc1C(=O)Nc1ccccc1Sc1ccccc1	10.4% (active)
COc1ccc(C(c2nnnn2C2CCCC2)N2CCN(C/C=C/c3ccccc3)CC2)cc1 (stereo unspecified)	-1.95% (inactive)
CC(=O)C1(C(=O)Nc2nccs2)CC(c2ccccc2C(F)(F)F)=NO1 (stereo unspecified)	-1.77% (inactive)
O=S(=O)(Oc1ccccc1C(=S)N1CCOCC1)c1ccc(Cl)cc1	-1.11% (inactive)
CCOC(=O)[C@]12CCCC3=C1N(CCC3)C(=O)[C@@H](CC(=O)N1CCSCC1)C2	0.18% (inactive)
O=C(NCCc1c[nH]c2ccccc12)OCc1cn(-c2c(F)cccc2F)nn1	-1.78% (inactive)
CCCCN=C1N/C(=C\c2ccco2)C(=O)N1c1ccccc1	-3.3% (inactive)

SMILES	inhibition
Cc1ccc(-c2n[nH]c(=S)n2/N=C/c2cc3c(cc2[N+](=O)[O-])OCO3)cc1	8.7% (active)
CC(C)(C)c1ccc(CSc2nnc(-c3cccs3)o2)cc1	-1.78% (inactive)
CC(C)Oc1ccc(C2NC(=O)NC2=O)cc1 (stereo unspecified)	-3.2% (inactive)
C[C@@H]1ON(C)[C@H]2C[C@H]3c4[nH]c5cccc(-c6ccc7c(c6)OCO7)c5c4CCN3C[C@@H]12	-16.2% (inactive)
NS(=O)(=O)c1ccc(NC(=O)COC(=O)C2(c3ccc(F)cc3)CCCC2)cc1	10.8% (active)
CN(C)S(=O)(=O)c1cccc(NC(=O)COC(=O)/C=C/c2cccs2)c1	-0.31% (inactive)
COc1cccc(CNc2nc(C(F)(F)F)nc3ccccc23)c1	10.3% (active)
CC(C)(C)c1ccc(Cn2nnc3c(=O)[nH]c(C4CCCN(C(=O)c5ccco5)C4)nc32)cc1 (stereo unspecified)	-1.56% (inactive)
CC1(C(=O)NCc2ccc3c(c2)OCO3)CCN1C(=O)Cc1cccc2ccccc12 (stereo unspecified)	-3.18% (inactive)
COc1ccnc(C(=O)N2CCC(Oc3cccnc3)CC2)c1	1.66% (inactive)
CCOc1c(Br)cc(/C=C2\C(=O)N(CCC#N)N=C2C)cc1OC	8.65% (active)
N#CCCN(C(=O)COC(=O)C1CCN(c2ccc(C(F)(F)F)cn2)CC1)c1ccc(F)cc1	-2.71% (inactive)
CC(=O)OCCN1CCCC12CCC(c1ccccc1)CC2 (stereo unspecified)	-1.85% (inactive)
O=C(CSc1nnc(COc2ccccc2)n1-c1ccc(Cl)cc1)Nc1ccc2c(c1)OCO2	1.36% (inactive)
CC(C)c1ccc(NC(=S)NC2CC3C=CC2C3)cc1 (stereo unspecified)	1.36% (inactive)
CCOC(=O)c1cccc(NC(=O)CCn2nnc3ccccc32)c1	-1.7% (inactive)
Cc1ccc(S(=O)(=O)N2C[C@]3(O)C[C@@H]4C(=O)N(c5ccccc5)C(=O)[C@@H]4C[C@]3(OC(=O)NC3CC3)C2)cc1	-1.11% (inactive)
CCn1c(SCC(C)=O)nc2sc3c(c2c1=O)CCCC3	-1.68% (inactive)
CN(C(=O)c1cccc(NC(=O)Cc2cccc([N+](=O)[O-])c2)c1)C1CCCCC1	10.3% (active)
CC(=O)Nc1ccc(S(=O)(=O)N2CCN(CCCOc3cc(C)ccc3C)CC2)cc1	9.18% (active)
